This is an account of results in PubChem BioAssay.

“And” between values parts separate entries of the source, which are not always exact repeats. Equal values may be shown once. The source made the active and inactive calls.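 The calls were made as follows, unless noted: active = compounds whose cell count with miR-34 switched on is under 0.7 times the count with it off; inactive = the rest.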

In assay [1] the test system is Aerobactin synthetase IucA (Klebsiella pneumoniae). Nature of the assay: IucA aerobactin synthetase inhibitors, biochemical, Tocris library, absorbance (AID 1345561; call rule not given here;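 also: 100% = enzyme without compound and 0% = no enzyme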). The conditions noted are these: purified IucA enzyme assay, absorbance (OD) read-out; stronger effect = lower value;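 tested at 8 µM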.
Assay [2] can be described thus: sensitizers of A549 cells to miR-34 induction, primary screen, imaging, A549 dox-inducible miR-34, nuclei and caspase counts (AID 1347080). The conditions noted are these: A549 miR-34 inducible, Hoechst nuclei count, 48 h.
Assay [3] is described as follows: viability rescue of complex I mutant cybrids, primary screen, cell-based, galactose medium, ATP luminescence (AID 1645843;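 active = z-score of at least 1.8 in each of two replicates, scored against plate mean and spread of sample wells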;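 also: positive z means more ATP and so rescue of galactose-driven cybrid death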). The conditions noted are these: complex I mutant cybrid cells, 72 h, stronger effect = higher value.
[4] abbreviates: stronger effect = lower value, cell number ratio, induced over uninduced.
Setting [5] is: measured here: relative caspase fold change +Dox/-Dox.
Where [6] appears, read: measured here: total cells with miR-34 induction, stronger effect = lower value.
[7] abbreviates: measured here: total cells without miR-34 induction.

With `C[C@@H]1O[C@@]2(CS1)CN1CCC2CC1` (racemic), the remaining activity in assay [1] was 111% (inactive). In addition, the figures for the fold change in assay [2] (setting [4]) and in assay [2] (setting [5]) were 0.892 (inactive) and 1.88, respectively. The values for the cell count in assay [2] (setting [6]) and in assay [2] (setting [7]) were 8540 and 9570, respectively. In assay [3], the z-score is 0.375 (inactive).
For the molecule `CCOC(=O)c1ncc2[nH]c3cccc(OC(C)C)c3c2c1C`, the remaining activity in assay [1] was 96.4% (inactive). The fold change in assay [2] (setting [4]) was 0.924 (inactive); in assay [2] (setting [5]), 0.813. Further, the cell count in assay [2] (setting [6]) came out at 5120; in assay [2] (setting [7]), 5540. The z-score in assay [3] is -0.64 (inactive).
With `CCCC[P+](CCCC)(CCCC)Cc1ccc(NC(=O)[C@@H](Cc2ccc3ccccc3c2)NC(=NC2CCCCC2)NC2CCCCC2)cc1`, the remaining activity in assay [1] is 117% (inactive). Moreover, the fold change was 1.01 (inactive) in assay [2] (setting [4]) and 1.13 in assay [2] (setting [5]). For the same molecule, the figures for the cell count in assay [2] (setting [6]) and in assay [2] (setting [7]) were 2940 and 2900, respectively. Further, in assay [3], the z-score is -0.83 (inactive).
For the molecule `N[C@@H](C(=O)O)c1ccc(C(=O)O)c(C(=O)O)c1`, the remaining activity in assay [1] was 95.5% (inactive). Besides, the fold change in assay [2] (setting [4]) was 0.914 (inactive); in assay [2] (setting [5]) it was 0.832. The cell count was determined as 8600 in assay [2] (setting [6]) and 9410 in assay [2] (setting [7]). In assay [3], the z-score was 0.05 (inactive).
Take `NS(=O)(=O)c1nn2cc(-c3ccccc3)nc2s1`: the remaining activity in assay [1] is 99.1% (inactive). In addition, the fold change in assay [2] (setting [4]) was 1.09 (inactive); in assay [2] (setting [5]), 0.795. Moreover, the cell count in assay [2] (setting [6]) was 4960; in assay [2] (setting [7]), 4530. Further, the z-score in assay [3] was -0.585 (inactive).
Take `C=CCNC(=O)c1cc([N+](=O)[O-])cc2c(=O)[nH]c(Nc3ccc(Cl)c(Cl)c3)nc12`: the remaining activity in assay [1] is 116% (inactive). Besides, the fold change in assay [2] (setting [4]) is 0.926 (inactive); in assay [2] (setting [5]), 0.827. Also, the cell count came to 8840 in assay [2] (setting [6]) and 9550 in assay [2] (setting [7]). Further, in assay [3], the z-score was -0.09 (inactive).
Consider `NC(=O)N1c2ccccc2CC(O)c2ccccc21` (stereo unspecified), for which, in assay [1], the remaining activity was 111% (inactive). Besides, the fold change in assay [2] (setting [4]) is 0.942 (inactive); in assay [2] (setting [5]), 0.846. Further, the cell count in assay [2] (setting [6]) turned out to be 8870; in assay [2] (setting [7]), 9420. The z-score in assay [3] is -0.055 (inactive).
Turning to `CN(CC[C@@H](Oc1ccc(-c2ccccc2)cc1)c1ccc(F)cc1)CC(=O)O`, in assay [1], the remaining activity was 116% (inactive). Besides, the figures for the fold change in assay [2] (setting [4]) and in assay [2] (setting [5]) were 0.898 (inactive) and 1.24, respectively. In addition, the cell count in assay [2] (setting [6]) stood at 7970; in assay [2] (setting [7]) it was 8870. In assay [3], the z-score was 0.455 (inactive).
Turning to `CCN(CC)CCCCC1CCN(CC(=O)N2c3ccccc3C(=O)Nc3cccnc32)CC1`, in assay [1], the remaining activity was 105% (inactive). In addition, the values for the fold change in assay [2] (setting [4]) and in assay [2] (setting [5]) were 0.936 (inactive) and 1.52, respectively. The cell count in assay [2] (setting [6]) came to 8520; in assay [2] (setting [7]), 9110. For the same molecule, the z-score in assay [3] is -0.225 (inactive).
On to `CCCCc1nc2ccn(CC(=O)N(C)C)c(=O)c2n1Cc1ccc(-c2ccccc2-c2nn[nH]n2)cc1`, for which the remaining activity in assay [1] is 111% (inactive). For the same molecule, the fold change in assay [2] (setting [4]) is 1.01 (inactive); in assay [2] (setting [5]), 0.927. In addition, the values for the cell count in assay [2] (setting [6]) and in assay [2] (setting [7]) were 8240 and 8192, respectively. Moreover, the z-score in assay [3] is -0.18 (inactive).
Consider `CC1Nc2ccc(Cl)cc2S(=O)(=O)N1` (stereo unspecified), for which the remaining activity in assay [1] is 102% (inactive). The fold change in assay [2] (setting [4]) was 0.919 (inactive); in assay [2] (setting [5]), 0.718. Moreover, the cell count is 8550 in assay [2] (setting [6]) and 9300 in assay [2] (setting [7]). Also, the z-score in assay [3] was 0.035 (inactive).
On to `CN1c2cc3c(cc2N=C(c2ccc(C(=O)O)cc2)c2ccccc21)C(C)(C)CCC3(C)C`, for which, in assay [1], the remaining activity is 106% (inactive). The fold change in assay [2] (setting [4]) was 0.924 (inactive); in assay [2] (setting [5]) it was 2. Besides, the values for the cell count in assay [2] (setting [6]) and in assay [2] (setting [7]) were 7660 and 8280, respectively. Further, in assay [3], the z-score is -0.495 (inactive).
Take `C/C=C1/C(=O)C[C@H]2[C@@H]3CCC4=CC(=O)CC[C@]4(C)[C@H]3CC[C@]12C`: the remaining activity in assay [1] is 104% (inactive). Also, the fold change in assay [2] (setting [4]) was 0.844 (inactive); in assay [2] (setting [5]), 3.69. For the same molecule, the results for the cell count in assay [2] (setting [6]) and in assay [2] (setting [7]) were 6570 and 7790, respectively. Also, in assay [3], the z-score is -0.33 (inactive).
Turning to `N[C@@H](C(=O)O)[C@@H](OCc1ccccc1)C(=O)O` (racemic), in assay [1], the remaining activity was 110% (inactive). For the same molecule, the results for the fold change in assay [2] (setting [4]) and in assay [2] (setting [5]) were 0.921 (inactive) and 1.02, respectively. Also, the cell count in assay [2] (setting [6]) was 8010; in assay [2] (setting [7]), 8700. Moreover, the z-score in assay [3] is 0.315 (inactive).
For the molecule `CC[C@@H]1Cn2c(c3nc(-c4ccccc4)nc-3n(C)c2=O)N1`, in assay [1], the remaining activity is 108% (inactive). The values for the fold change in assay [2] (setting [4]) and in assay [2] (setting [5]) were 0.901 (inactive) and 1.44, respectively. Besides, the figures for the cell count in assay [2] (setting [6]) and in assay [2] (setting [7]) were 7600 and 8440, respectively. In addition, the z-score in assay [3] was -0.165 (inactive).
Take `O=C(O)COc1ccc(OCCNC[C@@H](O)COc2ccccc2)cc1`: the remaining activity in assay [1] is 89.3% (inactive). In addition, the fold change in assay [2] (setting [4]) was 0.984 (inactive); in assay [2] (setting [5]), 1.02. The values for the cell count in assay [2] (setting [6]) and in assay [2] (setting [7]) were 8850 and 8990, respectively. In addition, the z-score in assay [3] was 0.955 (inactive).
For `O=C(Nc1ccccc1)N[C@H]1C[C@H](C(=O)O)Nc2cc(Cl)cc(Cl)c21`, the remaining activity in assay [1] is 104% (inactive). The fold change was 0.916 (inactive) in assay [2] (setting [4]) and 0.915 in assay [2] (setting [5]). The cell count in assay [2] (setting [6]) was determined as 8670; in assay [2] (setting [7]), 9460. In addition, the z-score in assay [3] is 0.995 (inactive).
In the case of `Cc1c(NC(=O)N2CCOCC2)ccc2c1c1ccccc1n2C(C)C`, the remaining activity in assay [1] was 122% (inactive). The fold change is 0.891 (inactive) in assay [2] (setting [4]) and 1.37 in assay [2] (setting [5]). Moreover, the cell count was 8260 in assay [2] (setting [6]) and 9270 in assay [2] (setting [7]). Further, the z-score in assay [3] is 1.14 (inactive).
For the molecule `Cc1cc(Cn2cnc3c2C[C@@H](C(=O)O)N(C(=O)C(c2ccccc2)c2ccccc2)C3)ccc1N(C)C`, in assay [1], the remaining activity was 122% (inactive). For the same molecule, the results for the fold change in assay [2] (setting [4]) and in assay [2] (setting [5]) were 0.877 (inactive) and 0.611, respectively. The cell count in assay [2] (setting [6]) turned out to be 8880; in assay [2] (setting [7]), 10100. In assay [3], the z-score is 0.245 (inactive).
As for `CCCOc1ccc(Br)cc1-c1cc(-c2ccc(Cl)cc2)[nH]c1-c1ccncc1`, the remaining activity in assay [1] is 102% (inactive). For the same molecule, the fold change in assay [2] (setting [4]) is 0.969 (inactive); in assay [2] (setting [5]), 1.19. The cell count in assay [2] (setting [6]) worked out at 8200; in assay [2] (setting [7]), 8460. Besides, the z-score in assay [3] is 0.1 (inactive).
`O/N=C/c1ccc(-c2ccc(O)c(F)c2)c(Cl)c1O`: in assay [1], the remaining activity was 117% (inactive). The fold change in assay [2] (setting [4]) is 0.891 (inactive); in assay [2] (setting [5]), 1.26. Further, the figures for the cell count in assay [2] (setting [6]) and in assay [2] (setting [7]) were 7880 and 8840, respectively. Also, the z-score in assay [3] was -0.63 (inactive).
Regarding `Cc1cc(C)c(N(Cc2ccccc2)S(=O)(=O)c2ccc(OCCNC(=O)c3cc4ccccc4o3)cc2)c(C(=O)NO)c1`, the remaining activity in assay [1] is 101% (inactive). Also, the fold change in assay [2] (setting [4]) is 0.895 (inactive); in assay [2] (setting [5]), 0.617. Further, the cell count in assay [2] (setting [6]) is 2050; in assay [2] (setting [7]), 2290. Further, the z-score in assay [3] was -0.695 (inactive).
As to `CC(C)Oc1ccc2c(=O)c3cc(C(=O)O)ccc3oc2c1`, the remaining activity in assay [1] is 93.9% (inactive). Also, the fold change in assay [2] (setting [4]) is 1.01 (inactive); in assay [2] (setting [5]), 1.37 and 0.638. Besides, the cell count in assay [2] (setting [6]) is 5920 and 8510; in assay [2] (setting [7]), 5860 and 8390. Moreover, in assay [3], the z-score was 0.015 (inactive).
With `OC(CCCN1CCN(c2ncc(F)cn2)CC1)c1ccc(F)cc1` (stereo unspecified), the remaining activity in assay [1] was 116% (inactive). The fold change in assay [2] (setting [4]) is 0.931 (inactive); in assay [2] (setting [5]), 0.869. In addition, the results for the cell count in assay [2] (setting [6]) and in assay [2] (setting [7]) were 7880 and 8470, respectively. Besides, in assay [3], the z-score was -0.495 (inactive).
For `CC(O)(C(=O)Nc1ccc(S(=O)(=O)c2ccccc2)cc1)C(F)(F)F` (stereo unspecified), the remaining activity in assay [1] was 125% (inactive). In addition, the fold change in assay [2] (setting [4]) is 0.907 (inactive) and 0.921 (inactive); in assay [2] (setting [5]), 1.29 and 0.986. Besides, the cell count in assay [2] (setting [6]) was 4820 and 7390; in assay [2] (setting [7]), 5310 and 8020. For the same molecule, in assay [3], the z-score was -0.32 (inactive).
Consider `COc1cccc(C=NC=Nc2cccc(OC)c2)c1`, for which the remaining activity in assay [1] was 120% (inactive). The fold change was 0.917 (inactive) in assay [2] (setting [4]) and 0.661 in assay [2] (setting [5]). Besides, the cell count was 8640 in assay [2] (setting [6]) and 9420 in assay [2] (setting [7]). Also, the z-score in assay [3] is -0.08 (inactive).

Usually remaining activity stands for the signal under treatment as a percentage of the control signal.
